Assay outcomes from PubChem.
Menin-MLL TR inh – inhibitors of human menin-MLL interaction, mutant MLL peptide; O00255; Menin + Texas Red MLL mutant peptide, fluorescence polarization; Potency, µM (highest dose often 61.6 µM), for the others: at the highest dose FP activity change, negative = inhibition, usual class: inhibitors; 0.23% of 270,000 active; AID 1768; active = well fitted inhibition curve with a large enough effect in the polarisation, with a control signal flat, not every such curve was filed as active; inconclusive = small, poorly fitted or top-dose-only effect, or effect the other way, or a change in a side signal; inactive = no such curve, though single readings can be large or run the other way; the % refers to the polarisation; also: potency is read from the fitted curve at half-maximal effect; % of control where 0% means no effect
Target sequence (O00255 whole entry, looked up): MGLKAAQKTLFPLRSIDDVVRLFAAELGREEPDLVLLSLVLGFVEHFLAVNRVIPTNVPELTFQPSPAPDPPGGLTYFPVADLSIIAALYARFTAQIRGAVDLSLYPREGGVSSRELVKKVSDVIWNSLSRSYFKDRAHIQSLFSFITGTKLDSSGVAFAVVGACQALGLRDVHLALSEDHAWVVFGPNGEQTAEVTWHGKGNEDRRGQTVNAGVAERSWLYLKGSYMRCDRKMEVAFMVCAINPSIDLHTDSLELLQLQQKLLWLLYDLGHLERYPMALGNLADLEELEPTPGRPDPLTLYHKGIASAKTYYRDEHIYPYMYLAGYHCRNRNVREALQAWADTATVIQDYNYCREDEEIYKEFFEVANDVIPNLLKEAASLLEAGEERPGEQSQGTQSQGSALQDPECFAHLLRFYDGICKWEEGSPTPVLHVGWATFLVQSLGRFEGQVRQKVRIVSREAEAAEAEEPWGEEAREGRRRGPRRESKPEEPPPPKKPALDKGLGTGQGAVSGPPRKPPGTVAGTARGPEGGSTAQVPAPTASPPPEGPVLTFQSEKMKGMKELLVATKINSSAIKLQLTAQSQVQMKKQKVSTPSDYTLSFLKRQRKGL
hERG WT inh – inhibitors of human wildtype KCNH2 potassium channel; Q12809; U2OS, BacMam KCNH2, thallium flux FluxOr; stronger effect = lower value; activity change, % at 1.84 µM; 0.37% of 340,000 active; AID 720551;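 active = maximum activity change below -70%; inconclusive = maximum activity change between -70% and -50%; inactive = maximum activity change above -50%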; also: % is scaled to controls: 0 for no effect and ±100 for the full control effect
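U2OS cells were transduced with wild-type KCNH2 virus (2.03 x 10^8 / mL) for 4 h at room temperature, then cultured overnight at 37 C. Thallium flux was read with FluxOr dye. Rate constants were normalized to DMSO controls.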
KCNH2 3.1 block – inhibitors of human KCNH2 3.1 potassium channel isoform | 0.95% of 340,000 active | AID 720553 | U2OS KCNH2 3.1, thallium flux FluxOr; stronger effect = lower value | activity change, % (tested at about 1.8 µM);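 active = maximum activity change below -70%; inconclusive = maximum activity change from -70% to -50%; inactive = maximum activity change above -50%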;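 also: thallium influx rate constant from kinetic fluorescence after stimulation buffer; % is scaled to controls: 0 for no effect and ±100 for the full control effect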
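U2OS cells transduced with KCNH2 3.1 mutant virus (1.77 x 10^8 /mL, 4 h), plated overnight at 37 C, loaded 45 min with FluxOr dye plus Red40 quencher. Thallium flux rate constant from kinetic reads after stimulation buffer, normalised to controls.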
Menin MLL FP FL – displaces fluorescein MLL peptide from human menin; Fluorescence polarization, fluorescein-MLL peptide displacement from menin; 290,000 tested, under 10 active; AID 1766; FP activity change, % at 61.4 µM; active = well fitted curve in the direction sought with a large enough effect in the polarisation, not every such curve was filed as active; inconclusive = small, poorly fitted or top-dose-only effect, or effect the other way, or a change in a side signal; inactive = no such curve, though single readings can be large or run the other way; the % refers to the polarisation; also: % of control where 0% means no effect
CXXC DNA block – MLL CXXC-DNA interaction inhibition | Q03164 | MLL-CXXC / FITC-HOXA9 DNA fluorescence polarization | Potency, µM (series often up to 115 µM), without a hit: at the highest dose activity change, negative = inhibition, usual class: inhibitors | 0.037% of 290,000 active | AID 2662; active = well fitted inhibition curve with a large enough effect in the polarisation, with a control signal flat, not every such curve was filed as active; inconclusive = small, poorly fitted or top-dose-only effect, or effect the other way, or a change in a side signal; inactive = no such curve, though single readings can be large or run the other way; the % refers to the polarisation; also: potency is read from the fitted curve at half-maximal effect
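Steps: dispense CXXC domain solution (7 uM) → pin compounds or unlabeled HOX-A9 DNA control → 5 min ambient → add FLSN-HOX-A9 solution (50 nM) → spin → 30 min ambient → fluorescence polarization. Tris pH 7.5/NaCl/DTT/BSA buffer.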
* hit, by the source's call; ? = inconclusive; · = no result given; [ ] = remark or other dose. Hits are enriched below; roughly 1.1% of the tested compounds scored in any of these assays.

SMILES	Menin-MLL TR inh	hERG WT inh	KCNH2 3.1 block	Menin MLL FP FL	CXXC DNA block
CC(C)OCCCNC(=O)C1CCC(CNS(=O)(=O)c2ccccc2)CC1 (stereo not drawn)	-10.7%	4.7	-85.0*	4.2	7.9%
COc1cc(SC)ccc1C(=O)Nc1ccc(C)cc1C	2.8%	-4.4	-82.2*	3.9	-1.3%
COc1ccc(CN(C)CC(O)COC(c2ccccc2)c2ccccc2)c(OC)c1OC (stereo not drawn)	-24.3%	?	-86.4*	-0.2	-14.9%
O=C(O)CCCC(=O)NNC(=O)c1cccc(Br)c1	11.8%	6.4	-97.5*	0.7	-28.6%
O=C(C[n+]1ccc2ccccc2c1)Nc1cc(C(F)(F)F)ccc1Cl	-5.0%	-47.1	-82.0*	2.1	52.0%
O=S(=O)(CCc1ccccc1)c1nc2ccccc2s1	4.6%	·	·	-2.0	·
CCC1(CC)C(=O)C2=C3C1[C@H](C(=O)OC)CC(C(=O)OC)C[C@H]3[C@H]1C(=O)N(C)C(=O)[C@H]1[C@H]2C (stereo partly drawn)	-8.5%	·	·	-0.6	·
N#Cc1ccccc1S(=O)(=O)N1CCN(C(=O)C2CC(=O)N(c3ccc4c(c3)OCCO4)C2)CC1 (stereo not drawn)	·	-9.5	-74.6*	·	·
Nc1nc(-c2ccccc2)ns1	·	18.8	-37.9	·	·
COc1cc(/C=N/NC(=O)c2ccc(Cl)c(S(N)(=O)=O)c2)ccc1OCC(N)=O	·	-142.3*	21.6	0.6	-2.4%
O=C(COC(=O)C1COc2ccccc2O1)NC1CCCCC1 (stereo not drawn)	·	-8.8	5.7	·	·
O=C(NC1CCN(Cc2ccc(Cl)cc2Cl)CC1)c1ccccc1	-11.4%	-2.0	-83.6*	-1.8	-0.3%
Nn1c(SCc2cccc(Br)c2)nnc1-c1cccnc1	·	-0.8	-98.9*	6.4	1.5%
COc1cc(/C=N/NC(=O)C2CCN(CC(O)COCc3ccccc3)CC2)cc(OC)c1OC (stereo not drawn)	-1.0%	-31.5	-28.6	-4.0	8.7%
COc1ccc(CN2CCc3c([nH]c4ccccc34)C2)cc1Br	39.1%	16.4	-10.8	0.7	-4.5%
O=C(Nc1ccccc1Oc1cccnc1)C1CCCN(C/C=C/c2ccc(F)cc2)C1 (stereo not drawn)	-19.0%	-98.1*	-92.8*	4.7	-1.4%
CCc1cccc(C)c1NC(=O)COC(=O)c1c2c(nc3ccccc13)/C(=C\c1cccs1)CCC2	14.1µM*	-8.0	-22.8	15.3	-2.5%
Cc1c(OC(C)C(=O)NCc2ccccn2)ccc2c3c(c(=O)oc12)CCC3 (stereo not drawn)	·	-10.4	7.1	·	-4.2%
C[C@@]12C(=O)Nc3ccc(Br)cc3C(=O)N1[C@H]1c3cc(Cl)ccc3OC[C@@H]1[C@@H]2c1ccccc1	·	-2.7	-74.3*	·	·
CCC(Sc1nc2cc3c(cc2c(=O)n1Cc1ccco1)OCO3)C(=O)Nc1ccccc1OC (stereo not drawn)	-2.9%	-3.2	·	3.6	?
COC(=O)c1ccc(C(=O)Nc2ccc3c(c2)C(=O)NC3=O)cc1	3.2%	11.9	-95.9*	-9.3	?
COC(=O)c1ccc(OCC2c3cc(OC)c(OC)cc3CCN2C(=O)c2ccco2)cc1 (stereo not drawn)	11.8%	-3.0	-173.3*	0.2	13.3%
Cc1ccc(S(=O)(=O)N2CCN(CC(=O)N/N=C\C(Cl)=C\c3ccccc3)CC2)cc1	13.3%	-130.1*	-196.9*	-3.0	-5.6%
O=C(Nc1ccnn1C1CCN(C/C=C/c2ccccc2)CC1)c1cccc(F)c1	·	-92.1*	-98.9*	·	2.2%
CCCCN(C)C(=O)C1CCN(Cc2ccc(OCc3ccccc3)cc2)CC1	-21.9%	29.8	-74.5*	0.0	-1.6%
SMILES	Menin-MLL TR inh	hERG WT inh	KCNH2 3.1 block	Menin MLL FP FL	CXXC DNA block
COc1cc(NC(=O)Nn2cnnc2)cc(OC)c1OC	7.8%	1.7	13.1	0.9	1.4%
COc1ccc(C[C@@H]2CN3C(=NC[C@@H]3C)N2C[C@H](C)NC(=O)CCC2CCCCC2)cc1	?	-129.5*	-84.3*	5.6	?
CO/N=C/c1ccc(N2CCN(C(=O)c3cccc(C(F)(F)F)c3)CC2)c([N+](=O)[O-])c1	-17.6%	-243.5*	-36.9	1.6	0.5%
CSCC[C@H](NC(=O)[C@H](CC(C)C)NC(=O)[C@H](Cc1c[nH]c2ccccc12)NC(=O)[C@H](CCC(N)=O)NC(=O)[C@@H](NC(=O)[C@H](Cc1ccccc1)NC(=O)[C@H](CC(=O)O)NC(=O)[C@H](CCC(N)=O)NC(=O)[C@H](C)NC(=O)[C@H](CCCNC(=N)N)NC(=O)[C@H](CCCNC(=N)N)NC(=O)[C@H](CO)NC(=O)[C@H](CC(=O)O)NC(=O)[C@H](CC(C)C)NC(=O)[C@H](Cc1ccc(O)cc1)NC(=O)[C@H](CCCCN)NC(=O)[C@H](CO)NC(=O)[C@H](Cc1ccc(O)cc1)NC(=O)[C@H](CC(=O)O)NC(=O)[C@H](CO)NC(=O)[C@@H](NC(=O)[C@H](Cc1ccccc1)NC(=O)[C@@H](NC(=O)CNC(=O)[C@H](CCC(N)=O)NC(=O)[C@H](CO)NC(=O)[C@@H](N)Cc1cnc[nH]1)[C@@H](C)O)[C@@H](C)O)C(C)C)C(=O)N[C@@H](CC(N)=O)C(=O)N[C@H](C(=O)O)[C@@H](C)O	6.0%	·	·	-5.5	·
COc1ccc(CN2CCOCCOCCOCC2)cc1	·	8.2	-1.4	-0.7	-1.6%
O=C(Nc1ccc(N2CCOCC2)c(S(=O)(=O)Nc2cc(Cl)ccc2Cl)c1)c1cccnc1	·	4.4	-5.4	6.0	2.7%
OC(COc1ccc(Cl)cc1)CN1CCC(Cc2ccccc2)CC1 (stereo not drawn)	·	-93.5*	-125.3*	·	-9.4%
CN1CCN(c2nc(-c3ccco3)cc(C(F)(F)F)n2)CC1	·	43.7	-5.7	6.1	12.8%
CCOc1nc(Nc2ccc(OC)c(Cl)c2)nc(N2CCN(c3ccc(OC)cc3)CC2)n1	14.7%	3.1	-109.0*	-3.1	17.9%
CSCC[C@H](NC(=O)[C@H](CC(C)C)NC(=O)[C@@H]1CCCN1C(=O)[C@H](Cc1ccccc1)NC(=O)[C@H](Cc1ccccc1)NC(=O)[C@H](CCC(N)=O)NC(=O)[C@H](CCC(N)=O)NC(=O)[C@@H]1CCCN1C(=O)[C@H](CCCCN)NC(=O)[C@@H]1CCCN1C(=O)[C@@H](N)CCCN=C(N)N)C(N)=O	3.9%	·	·	2.1	·
Cc1ccc(S(=O)(=O)N2C[C@H]3C(=O)C[C@@H](c4ccc(Cl)cc4)N(S(=O)(=O)c4ccccc4C)[C@H]3C[C@H]2c2ccc(Cl)cc2)cc1	·	1.1	-1.9	·	·
COC(=O)/C=C1\SC(=NC(=O)c2ccc(-c3ccccc3)cc2)NC1=O	·	2.6	22.9	·	·
CCc1cc(SC#N)cc(C)c1NC(=O)CCl	3.2%	4.0	-26.0	4.0	-3.7%
CO[C@@H]1COC(=O)[C@H]2CCCN2C(=O)[C@@H](C)COC(=O)CCC[C@H]1C	-16.1%[11.7 µM]	·	·	3.2[11.7 µM]	·
COC(CNC(=O)C1CCN(S(=O)(=O)c2cccc3nsnc23)CC1)OC	·	5.8	8.2	·	11.8%
COc1ccc(C(OCC(O)CN2CCC(O)CC2)c2ccc(OC)cc2)cc1 (stereo not drawn)	-9.4%	31.6	-5.1	-11.8	-11.2%
CC[C@@]1(O)C(=O)OCc2c1cc1n(c2=O)Cc2cc3c(N)cccc3nc2-1	·	-6.7	-6.5	-0.9	0.0%
CCOC(=O)c1cc2c(ccn2C)n1Cc1ccccc1C	-16.6%	-27.0	-7.8	-0.6	10.4%
CCN(C[C@H]1N[C@@](C)(C(=O)OC)[C@H]2C(=O)N(Cc3ccccc3)C(=O)[C@@H]12)C(=O)Nc1ccc(F)cc1	·	-1.7	-4.2	·	·
O=C(Nc1cccc(NC(=O)c2cccc([N+](=O)[O-])c2)n1)c1cccc([N+](=O)[O-])c1	16.6%	-7.3	-83.8*	-0.2	?
CCC1CCC(N2CCN(c3ccc([N+](=O)[O-])cc3)CC2)CC1 (stereo not drawn)	?	-123.5*	-101.0*	-7.5	-2.6%
CC(=O)Nc1ccc(O)c(-c2nc3ccccc3s2)c1	?	11.2	-1.7	-2.6	2.7%
Cc1ccc(Cl)c(OCCCN(C)Cc2ccccc2)c1	-11.1%	-70.0*	-10.3	-0.9	2.1%
CN(CC1CCCN(CCc2ccc(Cl)cc2)C1)C(=O)C(=O)c1ccco1 (stereo not drawn)	·	-22.5	-88.7*	·	?
